# The whole screen tested about 200,000 compounds, of which about 4,500 (2.2%) were called active. Inconclusive results (about 12%) are left out. The call rests on the fitted dose curve; in most records, active means well fitted inhibition curve with a large enough effect; inconclusive means small, poorly fitted or top-dose-only effect, or effect the other way; inactive means flat fitted curve, though single readings scatter. The list comes from a sample in which actives are over-represented; it also holds similar structures and randomly drawn compounds.
# Biological target: Cruzipain (Trypanosoma cruzi) (UniProt P25779)
# Test: qHTS Assay for Promiscuous and Specific Inhibitors of Cruzain (without detergent); further: nearly all actives have a fitted effect of over 40% in size;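 on max response, negative = inhibition: plate controls were enzyme without inhibitor for no effect and buffer without enzyme for full effect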
# Conditions: purified cruzain, Z-FR-AMC fluorescence, no detergent
# In short: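 Purified cruzain at 1.5 nM, pre-incubated 15 min with compound at room temperature in 100 mM sodium acetate pH 5.5, 5 mM DTT, 0.00005% Triton X-100. Reaction started with 2 uM Z-FR-AMC; AMC fluorescence increase over 60 s gives rate.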
# Potency means the concentration at half of the fitted maximal effect.
# Sequence of Cruzipain (Trypanosoma cruzi) (P25779 123-467 limits assumed): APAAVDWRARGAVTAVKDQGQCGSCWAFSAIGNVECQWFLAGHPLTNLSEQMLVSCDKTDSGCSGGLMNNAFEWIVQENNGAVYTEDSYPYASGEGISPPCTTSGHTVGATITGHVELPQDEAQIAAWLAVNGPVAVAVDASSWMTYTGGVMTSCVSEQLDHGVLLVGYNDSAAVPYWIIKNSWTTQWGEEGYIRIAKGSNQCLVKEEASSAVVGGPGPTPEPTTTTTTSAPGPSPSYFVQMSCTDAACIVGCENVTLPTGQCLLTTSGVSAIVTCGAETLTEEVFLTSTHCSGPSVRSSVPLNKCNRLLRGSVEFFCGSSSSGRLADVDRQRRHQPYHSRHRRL
Structure (SMILES),"max response, negative = inhibition",Potency
O=C(Nc1ccc2c(c1)OCO2)c1cc(-c2cccc(Cl)c2)on1,-7.12% (inactive),–
C=C(C)COc1ccc(-c2n[nH]c(C)c2-c2ccccc2)c(O)c1,-10.5% (inactive),–
CCc1cccc(NC(=O)CN(c2ccc(C)c(C)c2)S(=O)(=O)c2ccsc2C(=O)OC)c1,-9.83% (inactive),–
CC(C)C12CN3CC(C(C)C)(CN(C1)C3c1ccc(OCc3ccccc3)cc1)C2=O (stereo not drawn),10.1% (inactive),–
Cc1cc(Cl)ccc1NC(=O)Cc1ccc(NC(=O)N2CCCCc3ccccc32)cc1,8.39% (inactive),–
COc1ccc(OC)c(Nc2nc(-c3ccc(O)c(O)c3)cs2)c1,-16.7% (inactive),–
c1ccc(CSc2nnc(-c3ccco3)c(-c3ccco3)n2)cc1,–,15.8 µM (active)
COc1ccc(C(=O)Cc2cnn(-c3ccccc3)c2)c(O)c1,4.15% (inactive),–
O=C(NCc1ccco1)c1cc2sccc2n1Cc1ccc(F)cc1,-11.7% (inactive),–
Cc1cccc(C)c1NC(=O)CSc1ccc([N+](=O)[O-])cn1,-1.59% (inactive),–
COC(=O)c1ccc(-c2nc3cc(NC(C)=O)ccc3o2)cc1,5.54% (inactive),–
COc1cccc(NC(=O)C(Sc2nc3ccccc3c(=O)n2CC(C)C)c2ccccc2)c1 (stereo not drawn),–,5.01 µM (active)
CN(C(=O)c1ccc2c(c1)N(Cc1cccc(Cl)c1)C(=O)c1ccccc1S2=O)C1CCCCC1 (stereo not drawn),-3.62% (inactive),–
Cc1ccc(N2CC(C(=O)Nc3ccc(N(C)C)cc3)CC2=O)cc1Cl (stereo not drawn),-3.38% (inactive),–
Cc1cc(C)c(/C=C/c2onc(C)c2S(=O)(=O)N2CCC(C(=O)Nc3ccc(Cl)cc3C)CC2)c(C)c1,0.507% (inactive),–
Cc1ccc(-c2nn3c(=O)cc(CN4CCN(C(=O)Nc5cccc(C(F)(F)F)c5)CC4)nc3s2)cc1,-9.63% (inactive),–
C[C@@H]1C(c2ccc(F)cc2)=NN(c2ccc(Br)cc2)[C@H]1C(=O)N1CCOC1=O,–,22.4 µM (active)
N#C/C(=C1\CCCN1)c1nc(-c2ccccc2)cs1,-17.6% (inactive),–
CC(C)(C)OC(=O)N1CCC(c2c(C(=O)NCCc3ccsc3)cnn2-c2ccc(F)cc2F)CC1,-13.2% (inactive),–
CCOC(=O)c1c(NC(=O)COc2cc(C)ccc2C(C)C)sc(C)c1C,8.07% (inactive),–
O=C(COc1ccc(/C=N/NC(=O)c2ccc(O)cc2)cc1)Nc1ccc([N+](=O)[O-])cc1,-9.42% (inactive),–
COc1ccc(Cl)cc1NC(=O)CCn1c(=O)c2cccn2c2ccccc21,26.4% (inactive),–
O=C1Nc2ccccc2C12Nc1ccccc1S2 (stereo not drawn),–,25.1 µM (active)

# — PubChem BioAssay AID1476 (National Center for Advancing Translational Sciences (NCATS), 2009)
